Data on 1 compound can be found in ChEMBL document CHEMBL2218924, “A broad activity screen in support of a chemogenomic map for kinase signalling research and drug discovery” (Biochem J, 2013).

Assay [1] concerns the target T1, Serine/threonine-protein kinase TBK1 (Homo sapiens) (UniProt Q9UHD2).
T1 sequence (whole entry): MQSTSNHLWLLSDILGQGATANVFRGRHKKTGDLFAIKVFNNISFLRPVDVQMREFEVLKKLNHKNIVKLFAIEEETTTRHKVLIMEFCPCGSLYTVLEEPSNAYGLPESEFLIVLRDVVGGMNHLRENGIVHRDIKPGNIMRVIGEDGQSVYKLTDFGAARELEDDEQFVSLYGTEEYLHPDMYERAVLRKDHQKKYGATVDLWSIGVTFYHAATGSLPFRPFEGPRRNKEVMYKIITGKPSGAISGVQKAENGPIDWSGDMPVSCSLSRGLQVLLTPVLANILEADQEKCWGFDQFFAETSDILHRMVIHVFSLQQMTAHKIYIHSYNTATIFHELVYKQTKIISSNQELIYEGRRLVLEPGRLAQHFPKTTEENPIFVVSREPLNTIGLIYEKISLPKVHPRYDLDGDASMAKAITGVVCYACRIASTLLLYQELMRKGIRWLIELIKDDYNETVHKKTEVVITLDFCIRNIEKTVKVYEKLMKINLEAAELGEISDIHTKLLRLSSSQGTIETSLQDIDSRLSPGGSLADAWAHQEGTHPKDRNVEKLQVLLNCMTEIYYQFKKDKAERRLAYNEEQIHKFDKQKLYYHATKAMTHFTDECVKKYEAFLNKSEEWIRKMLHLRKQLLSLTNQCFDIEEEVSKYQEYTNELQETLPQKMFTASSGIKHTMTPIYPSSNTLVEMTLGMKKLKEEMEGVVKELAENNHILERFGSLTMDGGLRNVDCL
To be noted: at 10 µM.

Assay [2] has as its target T2, TGF-beta receptor type-1 (Homo sapiens) (UniProt P36897).
T2 sequence (whole entry): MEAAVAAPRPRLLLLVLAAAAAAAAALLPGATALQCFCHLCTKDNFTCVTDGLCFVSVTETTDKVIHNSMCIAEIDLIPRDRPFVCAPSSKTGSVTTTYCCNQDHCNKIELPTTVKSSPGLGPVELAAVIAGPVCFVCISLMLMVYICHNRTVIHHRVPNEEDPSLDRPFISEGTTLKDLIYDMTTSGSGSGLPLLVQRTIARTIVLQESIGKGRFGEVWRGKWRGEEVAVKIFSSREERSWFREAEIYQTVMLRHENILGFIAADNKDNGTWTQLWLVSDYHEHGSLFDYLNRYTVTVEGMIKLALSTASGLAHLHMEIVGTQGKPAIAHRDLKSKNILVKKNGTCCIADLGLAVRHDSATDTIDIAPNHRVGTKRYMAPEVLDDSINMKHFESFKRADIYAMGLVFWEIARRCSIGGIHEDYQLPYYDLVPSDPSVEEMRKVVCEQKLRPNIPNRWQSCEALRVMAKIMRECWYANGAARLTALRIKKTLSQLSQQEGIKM
To be noted: at 1 µM.

Assay [3] addresses T2, TGF-beta receptor type-1 (Homo sapiens). To be noted: at 10 µM.
Assay [4] concerns the target Insulin-like growth factor 1 receptor (Homo sapiens) (UniProt P08069). To be noted: at 1 µM.
Assay [5] shares this target. To be noted: at 10 µM.
In assay [6] the target is T3, Inhibitor of nuclear factor kappa-B kinase subunit alpha (Homo sapiens) (UniProt O15111).
T3 sequence (whole entry): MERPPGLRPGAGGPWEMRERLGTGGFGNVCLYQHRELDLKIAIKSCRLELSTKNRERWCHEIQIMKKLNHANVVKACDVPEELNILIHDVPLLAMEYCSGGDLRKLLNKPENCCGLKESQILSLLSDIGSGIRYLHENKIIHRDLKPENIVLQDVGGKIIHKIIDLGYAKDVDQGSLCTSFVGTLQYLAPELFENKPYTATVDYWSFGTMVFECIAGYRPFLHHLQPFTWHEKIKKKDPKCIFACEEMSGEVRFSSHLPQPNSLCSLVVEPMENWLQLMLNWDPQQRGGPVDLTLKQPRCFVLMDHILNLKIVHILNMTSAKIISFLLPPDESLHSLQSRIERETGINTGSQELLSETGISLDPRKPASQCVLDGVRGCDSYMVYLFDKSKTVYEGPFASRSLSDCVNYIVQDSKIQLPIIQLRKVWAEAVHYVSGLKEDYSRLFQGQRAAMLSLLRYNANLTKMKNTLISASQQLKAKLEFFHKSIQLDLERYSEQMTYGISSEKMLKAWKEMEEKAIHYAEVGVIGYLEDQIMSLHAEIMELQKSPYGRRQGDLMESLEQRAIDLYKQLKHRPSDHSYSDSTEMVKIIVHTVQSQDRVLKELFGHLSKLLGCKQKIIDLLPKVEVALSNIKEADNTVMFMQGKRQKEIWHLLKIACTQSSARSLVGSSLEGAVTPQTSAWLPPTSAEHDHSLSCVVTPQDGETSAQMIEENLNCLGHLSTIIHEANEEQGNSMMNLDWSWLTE
To be noted: at 1 µM.

Assay [7] has as its target T3, Inhibitor of nuclear factor kappa-B kinase subunit alpha (Homo sapiens). To be noted: at 10 µM.
In assay [8] the target is T4, Inhibitor of nuclear factor kappa-B kinase subunit beta (Homo sapiens) (UniProt O14920).
T4 sequence (whole entry): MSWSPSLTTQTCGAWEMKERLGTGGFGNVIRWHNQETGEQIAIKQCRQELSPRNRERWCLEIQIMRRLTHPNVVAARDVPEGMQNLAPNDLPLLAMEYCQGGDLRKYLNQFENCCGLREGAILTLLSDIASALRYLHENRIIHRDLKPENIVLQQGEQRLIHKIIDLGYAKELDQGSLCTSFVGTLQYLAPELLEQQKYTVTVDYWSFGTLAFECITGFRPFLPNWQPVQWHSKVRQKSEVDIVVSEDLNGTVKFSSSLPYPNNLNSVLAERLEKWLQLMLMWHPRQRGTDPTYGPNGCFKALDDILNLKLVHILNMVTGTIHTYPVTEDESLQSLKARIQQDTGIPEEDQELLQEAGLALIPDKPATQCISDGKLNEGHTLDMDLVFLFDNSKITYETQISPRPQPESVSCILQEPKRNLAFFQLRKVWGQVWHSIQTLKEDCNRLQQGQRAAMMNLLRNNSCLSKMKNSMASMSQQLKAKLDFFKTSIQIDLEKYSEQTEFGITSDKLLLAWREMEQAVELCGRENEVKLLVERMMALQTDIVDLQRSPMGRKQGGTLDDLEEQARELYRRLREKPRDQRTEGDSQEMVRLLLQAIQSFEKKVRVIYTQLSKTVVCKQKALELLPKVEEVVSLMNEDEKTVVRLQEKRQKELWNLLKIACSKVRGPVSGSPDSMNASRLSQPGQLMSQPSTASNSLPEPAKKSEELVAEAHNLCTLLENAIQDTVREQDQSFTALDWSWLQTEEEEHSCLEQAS
To be noted: at 1 µM.

Assay [9] addresses T4, Inhibitor of nuclear factor kappa-B kinase subunit beta (Homo sapiens). To be noted: at 10 µM.
For assay [10], the target named is Insulin receptor (Homo sapiens) (UniProt P06213). To be noted: at 1 µM.
Sequence of Insulin receptor (Homo sapiens) (P06213 28-758 limits assumed): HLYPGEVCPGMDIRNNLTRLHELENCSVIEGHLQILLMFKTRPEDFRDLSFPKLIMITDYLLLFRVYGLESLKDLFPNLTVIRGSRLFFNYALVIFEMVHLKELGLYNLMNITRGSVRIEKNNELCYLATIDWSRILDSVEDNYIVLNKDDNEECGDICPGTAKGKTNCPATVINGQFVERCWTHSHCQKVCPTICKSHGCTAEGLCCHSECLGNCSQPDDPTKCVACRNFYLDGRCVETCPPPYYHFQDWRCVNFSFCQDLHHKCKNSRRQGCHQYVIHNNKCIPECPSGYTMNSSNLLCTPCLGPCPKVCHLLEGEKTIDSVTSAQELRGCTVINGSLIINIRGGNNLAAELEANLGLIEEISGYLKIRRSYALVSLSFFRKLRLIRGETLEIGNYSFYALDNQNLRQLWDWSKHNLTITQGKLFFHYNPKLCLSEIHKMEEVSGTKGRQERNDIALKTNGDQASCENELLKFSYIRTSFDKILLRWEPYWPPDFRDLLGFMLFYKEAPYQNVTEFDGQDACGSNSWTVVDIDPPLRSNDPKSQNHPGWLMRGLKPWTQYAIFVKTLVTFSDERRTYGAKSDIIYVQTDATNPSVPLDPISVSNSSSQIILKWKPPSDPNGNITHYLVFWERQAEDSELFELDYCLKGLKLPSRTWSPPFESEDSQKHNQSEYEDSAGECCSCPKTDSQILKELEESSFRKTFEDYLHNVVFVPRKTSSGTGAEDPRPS
Sequence of Insulin receptor (Homo sapiens) (P06213 763-1382 limits assumed): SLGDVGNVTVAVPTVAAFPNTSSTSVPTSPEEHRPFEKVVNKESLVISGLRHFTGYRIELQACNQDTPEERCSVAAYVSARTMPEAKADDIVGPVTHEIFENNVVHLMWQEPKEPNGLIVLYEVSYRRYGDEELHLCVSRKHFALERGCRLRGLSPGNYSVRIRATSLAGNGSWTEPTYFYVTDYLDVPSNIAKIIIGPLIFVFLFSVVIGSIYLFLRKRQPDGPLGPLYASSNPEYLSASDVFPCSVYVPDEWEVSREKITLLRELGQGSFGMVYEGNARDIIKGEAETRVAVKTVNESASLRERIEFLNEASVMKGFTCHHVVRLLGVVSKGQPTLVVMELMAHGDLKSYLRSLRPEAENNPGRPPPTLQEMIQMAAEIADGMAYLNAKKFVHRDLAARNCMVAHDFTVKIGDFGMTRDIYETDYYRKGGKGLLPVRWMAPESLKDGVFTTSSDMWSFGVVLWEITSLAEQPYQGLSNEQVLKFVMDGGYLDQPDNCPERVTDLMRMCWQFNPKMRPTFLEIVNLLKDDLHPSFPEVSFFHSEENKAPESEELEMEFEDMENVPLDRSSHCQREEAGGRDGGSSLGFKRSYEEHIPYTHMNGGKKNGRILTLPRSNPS

Sequence of Insulin-like growth factor 1 receptor (Homo sapiens) (P08069 31-736 limits assumed): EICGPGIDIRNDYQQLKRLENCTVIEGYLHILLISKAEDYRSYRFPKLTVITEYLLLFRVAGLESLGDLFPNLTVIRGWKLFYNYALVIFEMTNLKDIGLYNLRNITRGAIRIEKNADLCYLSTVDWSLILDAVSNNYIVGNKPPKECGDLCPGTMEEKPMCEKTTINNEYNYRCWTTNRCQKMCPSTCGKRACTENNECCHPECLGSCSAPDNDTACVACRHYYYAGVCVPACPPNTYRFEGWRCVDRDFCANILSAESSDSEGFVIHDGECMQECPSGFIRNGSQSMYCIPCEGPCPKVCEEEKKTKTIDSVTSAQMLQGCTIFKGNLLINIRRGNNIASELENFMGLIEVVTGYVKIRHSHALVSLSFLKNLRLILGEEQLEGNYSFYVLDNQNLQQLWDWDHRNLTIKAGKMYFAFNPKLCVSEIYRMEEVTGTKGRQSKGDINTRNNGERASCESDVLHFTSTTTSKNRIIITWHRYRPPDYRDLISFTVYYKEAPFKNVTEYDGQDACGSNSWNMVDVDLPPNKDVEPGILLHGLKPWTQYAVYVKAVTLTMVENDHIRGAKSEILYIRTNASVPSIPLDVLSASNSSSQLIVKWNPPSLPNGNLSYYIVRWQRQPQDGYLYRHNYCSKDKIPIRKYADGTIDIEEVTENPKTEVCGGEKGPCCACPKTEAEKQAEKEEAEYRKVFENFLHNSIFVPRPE
Sequence of Insulin-like growth factor 1 receptor (Homo sapiens) (P08069 741-1367 limits assumed): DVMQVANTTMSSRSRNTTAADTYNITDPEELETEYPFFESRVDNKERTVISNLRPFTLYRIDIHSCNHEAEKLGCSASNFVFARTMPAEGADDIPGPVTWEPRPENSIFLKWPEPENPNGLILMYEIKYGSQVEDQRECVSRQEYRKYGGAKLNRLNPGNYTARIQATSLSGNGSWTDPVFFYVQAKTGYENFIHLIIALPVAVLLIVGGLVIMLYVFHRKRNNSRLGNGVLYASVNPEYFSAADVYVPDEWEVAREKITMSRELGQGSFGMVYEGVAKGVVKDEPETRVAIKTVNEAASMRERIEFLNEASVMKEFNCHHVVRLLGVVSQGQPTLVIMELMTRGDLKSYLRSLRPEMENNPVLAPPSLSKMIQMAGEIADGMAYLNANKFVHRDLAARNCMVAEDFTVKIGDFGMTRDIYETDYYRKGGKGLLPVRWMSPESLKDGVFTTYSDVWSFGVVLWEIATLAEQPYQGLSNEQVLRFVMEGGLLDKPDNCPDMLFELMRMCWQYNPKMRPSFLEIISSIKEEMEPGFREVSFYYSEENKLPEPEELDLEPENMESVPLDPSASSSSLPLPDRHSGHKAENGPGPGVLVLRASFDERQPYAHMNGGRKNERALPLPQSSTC

Regarding `Oc1ccc(Nc2nc(-c3ccc(Cl)cc3)cs2)cc1`, the residual activity in assay [1] was 80%; in [2] it was 123%; in assay [3] it was 100%; in [4], 103%; in assay [5], 108%; in assay [6] it was 102%. Further, the residual activity in assay [7] turned out to be 134%; in assay [8], 115%; in [9], 110%; in assay [10] it was 112%.
